Screening results (PubChem)
This is a sample that favours compounds with a hit; in the whole collection about 1.6% have one here.
p53ts 32C kill: p53ts cell cytotoxicity, permissive temperature; Potency, µM (doses to about 46.1 µM), hits mostly cytotoxic; actives 0.93% (n = 130,000); AID 924; H1299-p53A138V at 32C, ATP luminescence viability, 24 h; also: nearly all actives have a fitted effect of over 55% in size
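Cells: H1299 p53ts (A138V), 600/well, pre-incubated 16–30 h at 37C. Cpd up to 46 uM, 24 h, 32C. Readout: ATPlite luminescence, 20 min RT. Normalization: DMSO vs tamoxifen 100 uM. AC50 by Hill equation.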
Imprint erasure: induces erasure of genomic imprints in mouse ES cells; mouse ES Peg3-LacZ reporter, beta-gal luminescence, 40 h; Potency, µM (top dose mostly 60.7 µM), most hits filed as activators; actives 0.02% (n = 110,000); AID 1948
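Gelatin-coated wells received 300 freshly trypsinized female ES cells with a Peg3LacZ-Neo reporter on the maternal allele, then incubated 40 hours at 37C. BetaGlo was added for 5 minutes at room temperature before a single luminescence read.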
p53ts 39C tox: p53ts cell cytotoxicity, nonpermissive temperature; H1299-p53A138V viability at 39C, ATP luminescence, 24 h; Potency, µM (titrated, usually from 46.1 µM), actives largely listed as cytotoxic; actives 1.5% (n = 130,000); AID 902; also: nearly all actives have a fitted effect of over 55% in size
Of the large screens only hits and unclear results are named; the others gave an inactive call. Calls follow the shape of the dose curve; as a rule, active = well fitted curve in the direction sought with a large enough effect; inconclusive = small, poorly fitted or top-dose-only effect, or another doubt; inactive = no such curve, though single readings can be large; an effect the other way counts as inactive or inconclusive.

Cc1ccc(-c2nc(S(=O)(=O)c3ccccc3)c(SCC(=O)NC3CCCCC3)o2)cc1	p53ts 39C tox 1.6µM
O=S(=O)(O)/C(=C\c1ccccc1)c1ccccc1 (tested in a mixture with another compound)	none
O=S(=O)(NCCO)c1cc[c]([Sb])cc1	none (no result: p53ts 32C kill, p53ts 39C tox)
CN[C@@H]1C[C@H](c2ccc(Cl)c(Cl)c2)c2ccccc21	p53ts 39C tox 25µM
NC(=O)CI	p53ts 32C kill 6.3µM, p53ts 39C tox 5µM
C[C@]12CC[C@H](O)C[C@@H]1CC[C@H]1[C@H]2CC[C@]2(C)[C@H](C(=O)CO)CC[C@@H]12	none (no result: Imprint erasure)
[O]=[Cr](=[O])([OH])[O][Cr](=[O])(=[O])[OH]	p53ts 39C tox 10µM
CN(C)CCC(C#N)(c1ccccc1)c1ccccc1	none
CCC(C)C(=O)c1c(O)c(C)c2oc3c(C)c(O)c(C(=O)C(C)CC)c(O)c3c2c1O (stereo not given)	p53ts 32C kill 13µM, p53ts 39C tox 13µM
CC1=NN(c2ccccc2)C(=O)[C@@H]1N=Nc1ccc([As](=O)(O)O)c(O)c1	none
CNC(C(=O)c1ccccc1)C(OC)c1ccccc1 (stereo not given)	none
CNc1ccc2oc(C[C@H]3O[C@]4(CC[C@H]3C)O[C@H]([C@H](C)C(=O)c3ccc[nH]3)[C@H](C)C[C@H]4C)nc2c1C(=O)O	p53ts 32C kill 4µM, p53ts 39C tox 3.2µM
Cc1cc(Cc2cc(C)c(N)cc2N)c(N)cc1N	Imprint erasure inconclusive
COc1c(C)cc(Br)cc1C(=O)Nc1ccc(-c2nc3ncccc3o2)cc1	p53ts 39C tox 6.3µM
COc1cc2c(cc1OC)-c1c(O)c(OC)cc3c1[C@H](C2)N(C)CC3	p53ts 32C kill 32µM, p53ts 39C tox inconclusive
C[C@H]1C2C=C[C@H]1[C@@H](C(=O)O)[C@@H]2c1c2ccc(=O)c(O)c-2oc2c(O)c(O)ccc12	none (no result: p53ts 32C kill, p53ts 39C tox)
CCC(=O)OC1CCC2C3CCc4cc(O)ccc4C3CC[C@]12C (stereo not given in full)	p53ts 32C kill inconclusive, p53ts 39C tox 10µM
N[C@@H](Cc1cc(O)c(O)cc1O)C(=O)O	none (no result: Imprint erasure)
CN[C@@H]1C[C@@H](c2ccc(Cl)c(Cl)c2)c2ccccc21	p53ts 32C kill 20µM, p53ts 39C tox 13µM
CN1CC[C@@]2(C)c3cc(O)ccc3N(C)C12 (stereo not given in full)	none (no result: p53ts 32C kill, p53ts 39C tox)
COc1ccc(C(=O)O)cc1OC	none
CC(=O)OC1C[C@H](O[C@@H]2C(O)C[C@H](O[C@@H]3C(O)C[C@@H](OC4CC[C@]5(C)C(CCC6C5CC(O)[C@@]5(C)C(C7=CC(=O)OC7)CC[C@@]65O)C4)OC3C)OC2C)O[C@H](C)[C@H]1O[C@H]1OC(CO)C(O)C(O)C1O (stereo not given in full)	p53ts 39C tox inconclusive
C[C@H](CN(C)C)C(C#N)(c1ccccc1)c1ccccc1	none
c1cc(OCC2CO2)cc(OCC2CO2)c1 (stereo not given)	p53ts 39C tox 25µM
CSCC[C@@H](N)P(C)(=O)O	none
CCOC(=O)c1ccc(N2C(=O)c3n[nH]c(-c4cccs4)c3C2c2ccc(C(C)(C)C)cc2)cc1 (stereo not given)	p53ts 32C kill inconclusive, p53ts 39C tox 16µM
CN(C)CS/C(N)=N/[C@H](O)C(Cl)(Cl)Cl	none
O=C(O)CSCC(=O)O	none
CCCC[N+]1(C)[C@@H]2CC(OC(=O)[C@@H](CO)c3ccccc3)C[C@H]1[C@H]1O[C@H]12 (stereo not given in full)	none (no result: Imprint erasure)
CNc1ccccc1C(=O)O	none
NC(=O)CN1C[C@@H](O)CC1=O	none (no result: Imprint erasure)
Oc1ccc2c3c1O[C@@H]1c4[nH]c5c(c4C[C@@]4(O)[C@@H](C2)N(CC2CC2)CC[C@]314)C[C@]1(O)[C@@H]2Cc3ccc(O)c4c3[C@@]1(CCN2CC1CC1)[C@H]5O4	none (no result: Imprint erasure)
C[C@H](N[C@@H](C)CCc1ccccc1)[C@H](O)c1ccc(O)cc1	none (no result: Imprint erasure)
C[CH2][Hg][S]c1ccccc1C(=O)O	p53ts 32C kill 1µM, p53ts 39C tox 1.3µM
CCCCCCC(C)(C)c1ccc([C@@H]2C[C@H](O)CC[C@@H]2CCCO)c(O)c1	p53ts 32C kill 13µM, p53ts 39C tox 6.3µM
COc1ccc(C(=O)Nc2ccc(Cl)cc2C(=O)c2ccccc2)c(OC)c1	none
Oc1ccc([C@H](O)C2CCCCN2)cc1O (stereo not given in full)	none (no result: p53ts 32C kill, p53ts 39C tox)
O=S1OCC2C(CO1)C1(Cl)C(Cl)=C(Cl)C2(Cl)C1(Cl)Cl (stereo not given)	none
COc1ccc(NC(=O)c2oc3ccc(S(=O)(=O)N(C)C4CCCCC4)cc3c2C)cc1	p53ts 39C tox inconclusive
CNc1ccc2oc(C[C@@H]3OC4(CC[C@@H]3C)O[C@H](C(C)C(=O)c3ccc[nH]3)[C@H](C)C[C@H]4C)nc2c1C(=O)O (stereo not given in full)	none (no result: p53ts 32C kill, p53ts 39C tox)
CCC(=O)OC1CCC2C3CCC4=CC(=O)CC[C@@]4(C)C3CC[C@]12C (stereo not given in full)	none (no result: p53ts 32C kill, p53ts 39C tox)
CCn1nc(-c2cccs2)nc2c(=O)n(C)c(=O)nc1-2	p53ts 32C kill 2µM, p53ts 39C tox 4µM
COc1ccc2nc(N3CCN(C(=O)CS(=O)(=O)c4ccc(C)cc4)CC3)sc2c1	p53ts 32C kill 11µM, p53ts 39C tox 7.9µM
O=C(O)c1cc(O)c(O)c(O)c1	p53ts 32C kill 13µM, p53ts 39C tox 10µM
Cc1ccc(-c2nc(S(=O)(=O)c3ccc(C)cc3)c(SCC(=O)Nc3ccc(F)cc3)o2)cc1	p53ts 39C tox inconclusive
CC[C@@H]1CN2CCc3cc(OC)c(OC)cc3[C@H]2C[C@@H]1C[C@@H]1NCCc2cc(OC)c(OC)cc21	p53ts 39C tox inconclusive (no result: Imprint erasure)
c1nc(N2CC2)c2cnn([C@@H]3CCCCO3)c2n1	none
c1ccc(C(OCCN2CCNCC2)c2ccccc2)cc1	none
C#CCN[C@@H](C)Cc1ccccc1	none (no result: Imprint erasure)
CC1CC[C@@]2(OC1)OC1C(O)C3C4CC[C@H]5CC(O[C@@H]6O[C@@H](CO)[C@H](OC7OC(CO)C(O)C(OC8OCC(O)C(O)[C@H]8O)[C@@H]7O[C@@H]7OC(CO)[C@H](O)[C@@H](O[C@@H]8OC(CO)C(O)C(O)C8O)C7O)C(O)C6O)C(O)C[C@]5(C)C4CC[C@]3(C)C1C2C (stereo not given in full)	p53ts 32C kill 6.3µM, p53ts 39C tox 6.3µM
COc1cc2c(cc1OC)-c1c(OC)c(OC)cc3c1C(C2)N(C)CC3 (stereo not given)	none
Cc1ccc(C(=O)COC(=O)c2cccc(NC(=O)c3ccc(Br)cc3)c2)cc1	p53ts 32C kill inconclusive, p53ts 39C tox 7.9µM
COc1ccc(CN2CCN(c3ncnc4sc5c(c34)CCCC5)CC2)cc1F	p53ts 39C tox inconclusive
COc1ccc(CCN)cc1O	none
Cc1ccc(Cl)cc1N1CCN(C(=O)c2cn(CC(C)C)c(=O)c3c2c2ccccc2n3C)CC1	p53ts 39C tox inconclusive
COc1c(CC=C(C)C)c2c(c3oc(=O)c(-c4ccc(O)cc4)c(O)c13)C=CC(C)(C)O2	none
Cc1cc[c]([Sb]2[O]C([C@H](O)[C@H](O)C(=O)O)[C@@H](CO)[O]2)cc1 (stereo not given in full)	none (no result: p53ts 32C kill, p53ts 39C tox)
COc1cc2c(cc1OC)[C@@]13CCN4C=C5CCO[C@H]6CC(=O)N2[C@@H]1C6[C@H]5C[C@H]43 (stereo not given in full)	none (no result: p53ts 32C kill, p53ts 39C tox)
COc1ccccc1-c1nn2c(=O)cc(CN3CCN(C(=O)Nc4ccc(C)cc4Cl)CC3)nc2s1	p53ts 39C tox inconclusive
C[C@@H]1OC(OC2C(OC3CC[C@@]4(C)C5CC=C6C7CC(C)(C)CC[C@@]7(C(=O)O)CCC6(C)C5(C)CCC4[C@]3(C)CO)OCC(O)C2O)C(O)C(O)C1O (stereo not given in full)	p53ts 32C kill inconclusive, p53ts 39C tox inconclusive
Cc1cccn2c(=O)cc(COc3cccc(NC(=O)COc4ccc(F)cc4)c3)nc12	p53ts 32C kill inconclusive, p53ts 39C tox 7.9µM
C=C/C(=C/C(=O)C[C@H](C)C[C@@H](C)CC[C@H](O)[C@H](C)C(=O)C[C@@H](O)[C@H](C)[C@@H](C)OC(=O)C[C@@H](O)C1=C(C)C(=O)OC1=O)CC	none (no result: p53ts 32C kill, p53ts 39C tox)
